Source: PubChem BioAssay (NCATS)
Records with an inconclusive call do not appear. Activity calls are given as the source filed them. Unless noted, calls come from the whole dose curve; as a rule, active = well fitted curve in the direction sought with a large enough effect; inconclusive = small, poorly fitted or top-dose-only effect, or another doubt; inactive = no such curve, though single readings can be large; an effect the other way counts as inactive or inconclusive.

What was measured:
[1] = target: Lysosomal acid glucosylceramidase (Homo sapiens) (UniProt P04062); test: Glucocerebrosidase-p2 (AID 348; in the data active = potency below about 10 µM; note: potency is the fitted concentration of half-maximal effect); conditions: purified GBA, blue fluorogenic substrate, 40 min
How it was run: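 Compounds titrated from 0.6 nM upwards against 0.2 nM enzyme in pH 5.9 citric acid/KH2PO4, taurocholate, tween-20; blue fluorogenic substrate 80 uM, 40 min room temperature, stopped and read Ex 365/Em 440 for AC50.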

[2] = target: Cytochrome P450 1A2 (Homo sapiens) (UniProt P05177); test: p450-cyp1a2 (AID 410; calls by dose curve; note: potency is the fitted concentration of half-maximal effect); conditions: recombinant CYP1A2, luciferin-ME demethylation, luminescence; series mostly up to 57 µM
How it was run: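 20nM CYP1A2 with 100uM Luciferin-ME (at Km) in 100mM KPO4; compound preincubated 10 min, NADPH regeneration added, 60 min at room temperature. Luciferin quantified by luminescence after detection reagent; normalized to 57 uM furafylline.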

[3] = target: Glucocorticoid receptor (Homo sapiens) (UniProt P04150); test: GR-EFC Redistribution (AID 451; calls by dose curve; note: potency is the fitted concentration of half-maximal effect); conditions: CHO-K1 GR-EFC translocation, beta-gal luminescence, 2 h
How it was run: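 CHO-K1 cells expressing nuclear EA and GR-ED fragments of b-gal; compounds titrated up to 46 uM final, 2 h at 37 C. GR nuclear translocation read as complemented b-gal luminescence after 1 h RT detection.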

[4] = target: 3',5'-cyclic-AMP phosphodiesterase 4B (Homo sapiens) (UniProt Q07343); test: qHTS Assay for Inhibitors of PDE-IV (AID 607; active = well fitted activation curve with a large enough effect in the main read-out, with a control signal flat, not every such curve was filed as active; note: potency is the fitted concentration of half-maximal effect); conditions: HEK293 ACTOne CNG channel cells, membrane potential fluorescence; series mostly up to 22.9 µM
How it was run: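 HEK293 ACTOne cells with CNG channel (1000/well), endogenous PDE4; membrane potential dye, compounds up to 22.9 uM final. Fluorescence Ex 535/Em 590; RO 20-1724 (100 uM final) as reference.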

[5] = qHTS Assay for Lipid Storage Modulators (AID 1519; calls by dose curve); conditions: Drosophila S3 cells, BODIPY lipid droplet/cell ratio, laser cytometry, cells loaded with oleic acid; for activity change, negative = inhibition: at 57.5 µM (top of the series)
How it was run: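 Cells seeded at 5,000 per well were treated with compounds over a concentration series and loaded with oleic acid (400 uM, as added). Lipid droplet fluorescence (488 nm excitation, 500-530 nm channel) was read by laser-scanning cytometry and normalized to 20 uM Triacsin C.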

[6] = target: Dual specificity protein kinase CLK4 (Homo sapiens) (UniProt Q9HAZ1); test: qHTS Assay for Inhibitors of CDC-like Kinase 4 (ADP-FP Assay) (AID 1795); conditions: Transcreener ADP fluorescence polarization; series mostly up to 50 µM;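 note: recombinant human CLK4 phosphorylating RS repeat peptide at 1 µM ATP; % is set by controls: 0 for no effect and ±100 for the full control effect; nearly all actives have a fitted effect of over 60% in size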
How it was run: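 Kinase activity was followed as ADP output, converted from fluorescence polarization with a calibration curve. Reactions ran one hour at low ATP (1 uM) with RS peptide substrate.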

[7] = target: Ubiquitin carboxyl-terminal hydrolase 1 (Homo sapiens) (UniProt O94782); test: Inhibitors of USP1/UAF1: Pilot qHTS (AID 504865); conditions: purified USP1/UAF1, Ub-rhodamine cleavage fluorescence; series mostly up to 54.9 µM; note: nearly all actives have a fitted effect of over 35% in size; note: potency is the fitted concentration of half-maximal effect
How it was run: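 Enzyme-free wells gave the negative control, while test wells held 1nM USP1/UAF1 preincubated with compound for 15 min at room temperature. Ub-Rho at 150nM final started the reaction, and fluorescence at 480/540 nm was recorded kinetically.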

[8] = Primary qHTS for small molecule stabilizers of the endoplasmic reticulum resident proteome: Secreted ER Calcium Modulated Protein (SERCaMP) assay (AID 1508630); conditions: SH-SY5Y GLuc-SERCaMP (Gaussia luciferase released on ER calcium loss) secretion, thapsigargin, luminescence; series mostly up to 38.4 µM; note: % is set by controls: 0 for no effect and ±100 for the full control effect
How it was run: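 GLuc-SERCaMP-expressing SH-SY5Y cells, pretreated 16 h with compound, are challenged with thapsigargin to empty ER calcium stores; after 4 h, coelenterazine is added directly to the medium and luminescence is imaged.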

[9] = AP1 Signaling Pathway (AID 357; active = well fitted curve in either direction with a large enough effect, not every such curve was filed as active;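 note: ME-180 reporter cells stimulated with EGF at its EC50 level; % is set by controls: 0 for no effect and ±100 for the full control effect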); conditions: ME-180 AP-1-bla reporter, EGF-induced, beta-lactamase ratio, 5 h; at 7.69 µM (top of the series) unless noted
How it was run: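 First, ME-180 AP-1-bla cells were cultured overnight at 37 °C in low-serum Opti-MEM. Next, titrated compounds with EC50 EGF were incubated 5 hours. Finally, CCF4 was added for 2.5 hours and the 460/530 nm ratio recorded.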

[10] = NFAT Signaling Pathway (AID 444; active = well fitted curve in either direction with a large enough effect, not every such curve was filed as active;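 note: carbachol stimulus at about its EC50 of 1 µM final; % is set by controls: 0 for no effect and ±100 for the full control effect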); conditions: Jurkat NFAT-bla M1, carbachol, beta-lactamase ratio, 5 h; at 7.69 µM (top of the series) unless noted
How it was run: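 Jurkat cells with NFAT-driven β-lactamase reporter and co-expressed M1 receptor, stimulated with carbachol (final 1 uM, ~EC50), compound titration, 5 h at 37 °C. CCF4 loaded 1 h at RT; 460/530 nm ratio gave %activity and AC50.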

[11] = Stat Signaling Pathway (AID 446; active = well fitted curve in either direction with a large enough effect, not every such curve was filed as active;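 note: ME-180 cervical cancer cells given 40 pM IL-6 alongside compound; SIE-controlled beta-lactamase reporter measured as 460/530 nm FRET emission ratio; % is set by controls: 0 for no effect and ±100 for the full control effect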); conditions: ME-180 SIE beta-lactamase reporter, IL-6 stimulated, 5 h; at 7.69 µM (top of the series) unless noted
How it was run: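 ME-180 cells carrying a SIE-driven beta-lactamase reporter are stimulated with 40 pM IL-6 for 5 h at 37C in the presence of compound. The 460/530 nm FRET substrate ratio is read after 2.5 h at RT. Data are normalised to 300 pM IL-6 and to 125 nM JAK inhibitor controls.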

[12] = target: Glucocorticoid receptor (Homo sapiens) (UniProt P04150); test: GR-GFP Redistribution (AID 450;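 active = compounds whose dose series gives a full or clear partial fitted curve of increased nuclear translocation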; note: potency is the fitted concentration of half-maximal effect); conditions: U2OS GR-GFP nuclear translocation, laser cytometry, 2 h
[13] = target: Mitogen-activated protein kinase 10 (Mus musculus) (UniProt Q61831); test: JNK3 AlphaScreen Assay (AID 530; active = well fitted curve in either direction with a large enough effect, not every such curve was filed as active); conditions: JNK3 lysate, c-Jun phosphorylation; series mostly up to 57.1 µM
How it was run: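 Pre-activated (IL-1β/TNFα) JNK3 in HepG2 lysates phosphorylates biotin-GST-cJun(1-79), 10 uM ATP; anti-phospho-cJun(Ser73) AlphaScreen read at room temperature, pH 7.6 Tris buffer. Compounds pre-incubated 15 min as titrations.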

[14] = target: Cytochrome P450 3A4 (Homo sapiens) (UniProt P08684); test: qHTS Assay for Activators of Cytochrome P450 3A4 (AID 885); conditions: recombinant CYP3A4, Luciferin-PPXE luminescence, 60 min; series mostly up to 57.1 µM; note: nearly all actives have a fitted effect of over 65% in size
How it was run: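 Human CYP3A4 (20 nM) with Luciferin-PPXE at 25 uM (its KM) in 200 mM KPO4; 10 min compound preincubation, then NADPH regeneration and 60 min reaction at RT. Luciferin read by luminescence; normalized to 57 uM ketoconazole full inhibition.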

[15] = target: Cytochrome P450 2C9 (Homo sapiens) (UniProt P11712); test: qHTS Assay for Inhibitors and Substrates of Cytochrome P450 2C9 (AID 883); conditions: recombinant CYP2C9, luciferin-H luminescence, 60 min; series mostly up to 57.1 µM; note: % is set by controls: 0 for no effect and ±100 for the full control effect; nearly all actives have a fitted effect of over 60% in size
How it was run: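 Human CYP2C9 (10nM) with Luciferin-H at 100uM (its KM) in 25mM KPO4; compound preincubated 10 min at 37C, then NADPH regeneration for 60 min at 37C. Luciferin read by luminescence after detection reagent; normalized to 57uM sulphaphenazole as full inhibition.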

[16] = target: Cytochrome P450 3A4 (Homo sapiens) (UniProt P08684); test: qHTS Assay for Inhibitors and Substrates of Cytochrome P450 3A4 (AID 884); conditions: recombinant CYP3A4, Luciferin-PPXE luminescence; series mostly up to 57.1 µM; note: potency is the fitted concentration of half-maximal effect; nearly all actives have a fitted effect of over 50% in size
How it was run: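 20 nM human CYP3A4 with 25 uM Luciferin-PPXE (at KM) in 200 mM KPO4, preincubated 10 min with compound; NADPH regeneration started a 60 min RT reaction. Luciferin detected by luminescence, normalized to 57 uM ketoconazole as full inhibition.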

[17] = measured here: cell count channel max response
[18] = measured here: lipid channel max response

Sequence of Ubiquitin carboxyl-terminal hydrolase 1 (Homo sapiens) (O94782 whole entry, looked up): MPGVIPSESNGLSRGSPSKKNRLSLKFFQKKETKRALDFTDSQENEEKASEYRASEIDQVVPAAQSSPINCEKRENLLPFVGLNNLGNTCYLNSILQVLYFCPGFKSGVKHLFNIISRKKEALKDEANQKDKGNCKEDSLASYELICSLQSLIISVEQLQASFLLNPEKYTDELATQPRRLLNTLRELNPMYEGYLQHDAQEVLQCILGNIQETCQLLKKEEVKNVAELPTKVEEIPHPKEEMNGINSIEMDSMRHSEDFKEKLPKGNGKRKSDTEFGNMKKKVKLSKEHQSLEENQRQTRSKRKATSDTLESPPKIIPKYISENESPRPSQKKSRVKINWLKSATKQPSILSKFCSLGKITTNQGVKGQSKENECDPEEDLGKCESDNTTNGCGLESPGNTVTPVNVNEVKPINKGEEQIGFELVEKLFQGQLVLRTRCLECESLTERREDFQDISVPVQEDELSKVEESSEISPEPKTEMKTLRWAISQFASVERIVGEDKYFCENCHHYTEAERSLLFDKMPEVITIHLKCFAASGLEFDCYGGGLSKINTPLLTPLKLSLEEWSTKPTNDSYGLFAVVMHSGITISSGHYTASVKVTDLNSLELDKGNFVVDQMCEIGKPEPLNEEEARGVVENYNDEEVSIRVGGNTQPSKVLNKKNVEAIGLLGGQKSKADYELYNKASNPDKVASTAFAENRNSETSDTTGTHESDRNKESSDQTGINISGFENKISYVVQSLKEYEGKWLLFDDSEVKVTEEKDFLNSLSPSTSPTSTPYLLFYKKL
Sequence of Dual specificity protein kinase CLK4 (Homo sapiens) (Q9HAZ1 whole entry, looked up): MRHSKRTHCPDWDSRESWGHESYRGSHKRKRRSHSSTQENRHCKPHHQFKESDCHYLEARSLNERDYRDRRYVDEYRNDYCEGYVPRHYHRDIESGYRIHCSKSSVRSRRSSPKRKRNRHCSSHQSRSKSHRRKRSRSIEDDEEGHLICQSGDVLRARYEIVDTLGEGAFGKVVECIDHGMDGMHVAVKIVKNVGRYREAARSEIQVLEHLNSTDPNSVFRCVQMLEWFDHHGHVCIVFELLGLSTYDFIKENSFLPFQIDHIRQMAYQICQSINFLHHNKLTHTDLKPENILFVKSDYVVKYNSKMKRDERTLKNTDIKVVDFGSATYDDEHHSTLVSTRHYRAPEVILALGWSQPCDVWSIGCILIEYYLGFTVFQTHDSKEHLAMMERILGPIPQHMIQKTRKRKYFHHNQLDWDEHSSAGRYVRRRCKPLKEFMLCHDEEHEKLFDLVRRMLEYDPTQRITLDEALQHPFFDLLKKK
Sequence of Lysosomal acid glucosylceramidase (Homo sapiens) (P04062 whole entry, looked up): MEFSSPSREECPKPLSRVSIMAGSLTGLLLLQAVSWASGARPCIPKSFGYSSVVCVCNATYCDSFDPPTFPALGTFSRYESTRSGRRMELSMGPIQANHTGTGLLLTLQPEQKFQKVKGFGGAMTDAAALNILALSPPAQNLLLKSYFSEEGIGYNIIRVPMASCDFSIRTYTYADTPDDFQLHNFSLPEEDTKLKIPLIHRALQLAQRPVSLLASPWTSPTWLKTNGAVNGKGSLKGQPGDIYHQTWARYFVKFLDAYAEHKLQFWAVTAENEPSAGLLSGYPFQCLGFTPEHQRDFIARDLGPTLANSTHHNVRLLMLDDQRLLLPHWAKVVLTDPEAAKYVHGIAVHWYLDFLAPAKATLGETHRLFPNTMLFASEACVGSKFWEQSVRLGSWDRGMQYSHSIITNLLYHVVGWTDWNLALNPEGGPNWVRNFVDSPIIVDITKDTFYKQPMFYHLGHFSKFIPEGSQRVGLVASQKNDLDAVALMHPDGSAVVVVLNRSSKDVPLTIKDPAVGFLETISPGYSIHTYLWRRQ
Sequence of Cytochrome P450 1A2 (Homo sapiens) (P05177 whole entry, looked up): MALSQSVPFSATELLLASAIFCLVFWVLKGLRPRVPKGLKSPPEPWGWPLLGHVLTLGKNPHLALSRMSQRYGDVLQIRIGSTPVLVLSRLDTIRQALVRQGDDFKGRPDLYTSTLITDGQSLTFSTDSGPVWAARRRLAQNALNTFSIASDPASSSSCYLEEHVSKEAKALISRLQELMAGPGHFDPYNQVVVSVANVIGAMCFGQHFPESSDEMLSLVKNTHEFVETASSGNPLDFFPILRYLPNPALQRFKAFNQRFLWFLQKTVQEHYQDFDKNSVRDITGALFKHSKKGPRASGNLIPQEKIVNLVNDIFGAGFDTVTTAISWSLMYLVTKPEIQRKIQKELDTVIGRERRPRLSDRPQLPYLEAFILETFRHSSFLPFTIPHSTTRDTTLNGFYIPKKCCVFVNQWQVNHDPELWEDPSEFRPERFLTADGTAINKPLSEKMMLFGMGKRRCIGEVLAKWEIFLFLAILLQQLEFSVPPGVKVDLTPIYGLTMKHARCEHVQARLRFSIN
Sequence of 3',5'-cyclic-AMP phosphodiesterase 4B (Homo sapiens) (Q07343 whole entry, looked up): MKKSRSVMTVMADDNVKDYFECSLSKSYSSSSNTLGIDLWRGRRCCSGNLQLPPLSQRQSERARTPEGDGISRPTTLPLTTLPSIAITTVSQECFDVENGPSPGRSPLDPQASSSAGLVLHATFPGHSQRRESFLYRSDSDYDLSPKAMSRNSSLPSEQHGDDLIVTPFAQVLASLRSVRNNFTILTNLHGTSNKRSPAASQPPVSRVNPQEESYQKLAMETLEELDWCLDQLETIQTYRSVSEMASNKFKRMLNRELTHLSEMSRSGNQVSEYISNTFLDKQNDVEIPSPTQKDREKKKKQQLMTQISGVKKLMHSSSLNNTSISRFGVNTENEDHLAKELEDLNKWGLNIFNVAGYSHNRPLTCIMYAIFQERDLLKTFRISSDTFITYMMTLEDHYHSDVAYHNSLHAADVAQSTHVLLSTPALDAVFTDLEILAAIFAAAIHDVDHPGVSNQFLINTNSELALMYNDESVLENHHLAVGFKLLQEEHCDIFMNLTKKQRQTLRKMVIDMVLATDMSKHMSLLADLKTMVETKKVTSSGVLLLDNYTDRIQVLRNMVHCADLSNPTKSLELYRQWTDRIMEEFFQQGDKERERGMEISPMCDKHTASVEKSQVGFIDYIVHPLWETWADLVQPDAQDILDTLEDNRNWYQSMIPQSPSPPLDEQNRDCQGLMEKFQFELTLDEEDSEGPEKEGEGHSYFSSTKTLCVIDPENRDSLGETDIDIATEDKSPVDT
Sequence of Cytochrome P450 3A4 (Homo sapiens) (P08684 whole entry, looked up): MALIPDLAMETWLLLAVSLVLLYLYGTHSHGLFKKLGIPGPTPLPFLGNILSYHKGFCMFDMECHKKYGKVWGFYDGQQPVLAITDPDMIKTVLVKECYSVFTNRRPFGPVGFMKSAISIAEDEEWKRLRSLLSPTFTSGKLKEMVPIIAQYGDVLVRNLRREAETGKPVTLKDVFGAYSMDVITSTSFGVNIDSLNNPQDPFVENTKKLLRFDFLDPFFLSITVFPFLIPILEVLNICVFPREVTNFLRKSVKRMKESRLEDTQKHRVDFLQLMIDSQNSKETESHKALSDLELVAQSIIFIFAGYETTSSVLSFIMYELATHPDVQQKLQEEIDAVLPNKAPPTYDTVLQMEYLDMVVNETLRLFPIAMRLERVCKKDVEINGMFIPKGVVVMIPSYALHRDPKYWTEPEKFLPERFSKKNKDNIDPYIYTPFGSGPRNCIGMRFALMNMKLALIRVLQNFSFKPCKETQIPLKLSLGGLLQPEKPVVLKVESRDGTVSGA
Sequence of Glucocorticoid receptor (Homo sapiens) (P04150 whole entry, looked up, the tested form may be a part): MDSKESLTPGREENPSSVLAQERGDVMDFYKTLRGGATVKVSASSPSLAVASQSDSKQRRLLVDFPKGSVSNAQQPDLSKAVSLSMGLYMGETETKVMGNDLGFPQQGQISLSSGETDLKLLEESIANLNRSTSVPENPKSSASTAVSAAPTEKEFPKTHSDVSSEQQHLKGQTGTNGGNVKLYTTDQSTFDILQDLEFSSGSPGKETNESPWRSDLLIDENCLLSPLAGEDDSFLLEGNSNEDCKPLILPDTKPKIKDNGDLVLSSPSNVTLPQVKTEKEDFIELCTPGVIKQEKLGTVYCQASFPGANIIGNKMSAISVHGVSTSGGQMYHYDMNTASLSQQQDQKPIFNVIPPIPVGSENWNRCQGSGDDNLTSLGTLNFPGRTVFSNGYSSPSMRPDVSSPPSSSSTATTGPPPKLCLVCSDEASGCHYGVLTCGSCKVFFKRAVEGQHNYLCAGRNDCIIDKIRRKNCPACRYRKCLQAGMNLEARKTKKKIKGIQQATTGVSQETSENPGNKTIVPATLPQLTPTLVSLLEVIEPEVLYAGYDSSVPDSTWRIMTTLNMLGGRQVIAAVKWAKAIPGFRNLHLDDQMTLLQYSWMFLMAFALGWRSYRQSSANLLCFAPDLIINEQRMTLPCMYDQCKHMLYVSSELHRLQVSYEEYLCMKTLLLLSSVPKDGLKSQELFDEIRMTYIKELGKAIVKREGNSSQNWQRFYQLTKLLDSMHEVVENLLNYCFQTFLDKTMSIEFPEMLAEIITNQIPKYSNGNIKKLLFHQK
Sequence of Cytochrome P450 2C9 (Homo sapiens) (P11712 whole entry, looked up): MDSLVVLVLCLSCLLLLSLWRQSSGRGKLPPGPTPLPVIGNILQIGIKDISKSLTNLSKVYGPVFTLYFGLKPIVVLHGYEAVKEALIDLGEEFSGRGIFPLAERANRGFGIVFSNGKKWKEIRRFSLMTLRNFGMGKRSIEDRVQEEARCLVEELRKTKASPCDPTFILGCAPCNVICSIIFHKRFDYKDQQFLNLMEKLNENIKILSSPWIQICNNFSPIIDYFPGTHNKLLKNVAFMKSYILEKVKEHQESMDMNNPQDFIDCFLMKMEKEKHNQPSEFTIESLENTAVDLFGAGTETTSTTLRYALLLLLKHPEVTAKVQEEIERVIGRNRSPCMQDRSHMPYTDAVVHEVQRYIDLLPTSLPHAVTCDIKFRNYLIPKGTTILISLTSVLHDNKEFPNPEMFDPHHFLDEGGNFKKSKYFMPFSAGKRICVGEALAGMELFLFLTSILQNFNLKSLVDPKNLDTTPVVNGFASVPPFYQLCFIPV

COc1ccc(-n2c(=O)c(-c3ccc(Cl)cc3)nc3cnc(N4CCNCC4)nc32)cc1
16.5%: max response [5, 18]
9.83%: max response [5, 17]
inactive: Potency [1] > 11.4 µM | Potency [3] > 46 µM | Potency [4] | activity change, negative = inhibition [5] 5.55% | Potency [6] | Potency [7] | Potency [8]
active: Potency [2] 12.6 µM

CCNc1ncc2nc(C)c(=O)n(C)c2n1
22.7%: max response [5, 17]
inactive: Potency [1] > 11.4 µM | activity change, negative = inhibition [9] -6.84% | activity change, negative = inhibition [10] 2.38% | activity, negative = inhibition [11] -8.23% | Potency [12] > 9.22 µM | Potency [3] > 46 µM | outcome [13] | activity change, negative = inhibition [5] 2.6% | Potency [6] | Potency [7] | Potency [8]
active: Potency [2] 5.01 µM
26.7%: max response [5, 18]

CCNc1ncc2nc(C)c(=O)n(Cc3ccc(F)cc3)c2n1
active: Potency [2] 1.58 µM
inactive: activity change, negative = inhibition [9] -0.98% | activity change, negative = inhibition [10] -0.858% | activity, negative = inhibition [11] -2.29% | Potency [12] > 9.22 µM | outcome [13] | Potency [4] | Potency [14] | activity change, negative = inhibition [5] 3.29% | Potency [6] | Potency [7] | Potency [8]
24.2%: max response [5, 18]
23.4%: max response [5, 17]

c1csc(CNc2cc(-c3ccoc3)ncn2)c1
26.5%: max response [5, 17]
active: Potency [2] 2 µM
29.6%: max response [5, 18]
inactive: Potency [1] > 11.4 µM | activity change, negative = inhibition [9] -0.901% | activity change, negative = inhibition [10] -2.52% | activity, negative = inhibition [11] 3.9% | Potency [12] > 46 µM | Potency [3] > 46 µM | outcome [13] | Potency [4] | Potency [14] | activity change, negative = inhibition [5] 5.83% | Potency [6] | Potency [7] | Potency [8]

CCNc1ncc2nc(C)c(=O)n(C3CC3)c2n1
inactive: Potency [1] > 11.4 µM | activity change, negative = inhibition [10] -13.9% | activity, negative = inhibition [11] -2.73% | Potency [12] > 9.22 µM | Potency [3] > 46 µM | outcome [13] | activity change, negative = inhibition [5] -1.33% | Potency [6] | Potency [7] | Potency [8]
4.64%: max response [5, 18]
active: Potency [2] 5.01 µM | Potency [4] 2.51 µM
6.66%: max response [5, 17]

COc1ccc(-c2nc3cnc(Nc4cccc(OC)c4)nc3n(C)c2=O)cc1
2.92%: max response [5, 18]
2.29%: max response [5, 17]
inactive: Potency [1] > 11.4 µM | activity change, negative = inhibition [9] -11.9% | activity change, negative = inhibition [10] -14.3% | activity, negative = inhibition [11] 0.85% | Potency [12] > 9.22 µM | Potency [3] > 46 µM | outcome [13] | Potency [4] | activity change, negative = inhibition [5] 1.51% | Potency [6] | Potency [7] | Potency [8]

COc1ccc(CNc2ncncc2-c2cccnc2)c(OC)c1
active: Potency [2] 3.16 µM | Potency [16] 0.501 µM
18.2%: max response [5, 17]
22.7%: max response [5, 18]
inactive: Potency [1] > 11.4 µM | activity change, negative = inhibition [9] 3.11% | activity change, negative = inhibition [10] 4.08% | activity, negative = inhibition [11] 0.586% | Potency [12] > 46 µM | outcome [13] | Potency [4] | activity change, negative = inhibition [15] 26.1% [at 2.29 µM] | Potency [14] | activity change, negative = inhibition [5] 4.88% | Potency [6] | Potency [7] | Potency [8]

COc1ccc(-n2c(=O)cnc3cnc(N4CCN(C)CC4)nc32)cc1
19.5%: max response [5, 18]
inactive: Potency [1] > 11.4 µM | activity change, negative = inhibition [9] -6.82% | activity change, negative = inhibition [10] -9.46% | activity, negative = inhibition [11] 2.91% | Potency [12] > 9.22 µM | Potency [3] > 46 µM | outcome [13] | Potency [4] | activity change, negative = inhibition [5] 2.82% | Potency [6] | Potency [7] | Potency [8]
18.4%: max response [5, 17]

COc1ccc(CNc2cc(-c3ccoc3)ncn2)c(OC)c1
inactive: Potency [1] > 11.4 µM | activity change, negative = inhibition [9] -15.9% | activity, negative = inhibition [11] 19.9% | Potency [12] > 46 µM | Potency [3] > 46 µM | outcome [13] | Potency [4] | Potency [14] | activity change, negative = inhibition [5] 8.38% | Potency [6] | Potency [7] | Potency [8]
31.5%: max response [5, 17]
38.7%: max response [5, 18]

Cc1nc2cnc(N3CCN(C)CC3)nc2n(CCC#N)c1=O
inactive: Potency [1] > 11.4 µM | activity change, negative = inhibition [9] 9.68% | activity change, negative = inhibition [10] -13.7% | activity, negative = inhibition [11] -9.15% | Potency [12] > 9.22 µM | Potency [3] > 46 µM | outcome [13] | Potency [4] | activity change, negative = inhibition [5] 4.33% | Potency [6] | Potency [8]
9.36%: max response [5, 18]
active: Potency [2] 12.6 µM
7.54%: max response [5, 17]

Cc1ccccc1-c1nc(NCc2cccs2)c2ccccc2n1
inactive: activity change, negative = inhibition [10] -9.98% | activity, negative = inhibition [11] -16.7% | Potency [12] > 46 µM | Potency [3] > 46 µM | outcome [13] | activity change, negative = inhibition [5] 5.52% | Potency [6] | Potency [8]
-1.85%: max response [5, 17]
1.44%: max response [5, 18]
active: Potency [7] 14.1 µM

CC(=O)NCCNc1ncncc1-c1ccccc1C
inactive: Potency [1] > 11.4 µM | activity change, negative = inhibition [9] 10.6% | activity change, negative = inhibition [10] 5.27% | activity, negative = inhibition [11] 8.22% | Potency [12] > 46 µM | Potency [3] > 46 µM | outcome [13] | Potency [4] | activity change, negative = inhibition [15] 19.5% [at 2.29 µM] | Potency [14] | activity change, negative = inhibition [5] 6.81% | Potency [6] | Potency [7] | Potency [8]
active: Potency [2] 25.1 µM | Potency [16] 2.51 µM
23%: max response [5, 18]
17.2%: max response [5, 17]
